Bioassay records: PubChem BioAssay, several laboratories
Sampled rows, rich in hits. Any-hit rate of the full collection: about 3%.
ATG4B inhibitor = blocks human ATG4B protease cleavage of LC3 substrate; Q9Y4P1; ATG4B cleavage of LC3-PLA2, NBD-HPC fluorescence, 1 h; inhibition, % at 8.33 µM; actives 0.51% (n = 340,000); AID 504462; in the data active = inhibition above about 40%
Target sequence (Q9Y4P1 whole entry, looked up): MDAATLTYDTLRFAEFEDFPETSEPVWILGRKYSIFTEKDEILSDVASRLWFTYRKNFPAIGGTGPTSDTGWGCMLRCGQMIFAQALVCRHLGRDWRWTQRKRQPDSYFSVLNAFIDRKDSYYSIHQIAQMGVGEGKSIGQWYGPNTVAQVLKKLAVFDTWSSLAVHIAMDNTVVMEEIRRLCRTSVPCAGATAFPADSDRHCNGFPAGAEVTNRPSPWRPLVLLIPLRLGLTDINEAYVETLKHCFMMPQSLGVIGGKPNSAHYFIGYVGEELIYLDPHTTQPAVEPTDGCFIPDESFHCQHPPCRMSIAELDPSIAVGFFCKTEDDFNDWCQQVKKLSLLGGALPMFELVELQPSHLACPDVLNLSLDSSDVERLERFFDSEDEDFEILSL
PAFAH2 inh = PAFAH2 (human) inhibition. recombinant PAFAH2, FP-rhodamine activity probe, fluorescence polarization. Q99487. inhibition, % at 3.39 µM. actives 0.99% (n = 340,000);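 active = inhibition above the mean over all tested compounds plus 3 SD, cut at about 30% in these data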;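 also: inhibitors block probe labeling of enzyme so polarization drops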
pPAFAH inh = pPAFAH (human) enzyme inhibition; Q13093; recombinant pPAFAH, FP-rhodamine probe fluorescence polarization; inhibition, % at 3.39 µM; actives 1.5% (n = 330,000); AID 463082;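 active = inhibition above the mean inhibition across the screen plus 3 SD, cut at about 25% in these data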;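 also: inhibitors block binding of the rhodamine activity-based probe so polarization drops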
DAGLB inh = diacylglycerol lipase beta (human) inhibition; Q8NCG7; HEK293T DAGLB membrane lysate, EnzChek fluorogenic substrate; inhibition, % at 5.17 µM; actives 0.059% (n = 340,000); AID 504411; in the data active = inhibition above about 34%
PAFAH1B2 FP inh = inhibitors of human PAFAH1B2 | inhibition, % at 3.39 µM | recombinant PAFAH1B2, FP-rhodamine activity probe, fluorescence polarization | actives 1.2% (n = 340,000);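 active = inhibition above the mean of all tested compounds plus 3 SD, cut at about 24% in these data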
Target sequence (P68402 whole entry, looked up): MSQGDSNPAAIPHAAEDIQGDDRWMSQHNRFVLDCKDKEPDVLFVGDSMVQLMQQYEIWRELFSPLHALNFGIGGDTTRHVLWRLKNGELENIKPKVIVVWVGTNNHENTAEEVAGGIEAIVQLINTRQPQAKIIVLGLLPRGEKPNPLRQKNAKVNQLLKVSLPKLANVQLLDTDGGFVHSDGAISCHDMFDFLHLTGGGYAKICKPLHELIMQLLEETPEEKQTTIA
PAFAH1B3 inh = blocks human PAF acetylhydrolase 1B catalytic subunit 3. Q15102. recombinant PAFAH1B3, FP-rhodamine probe, fluorescence polarization. inhibition, % at 3.39 µM. actives 0.28% (n = 340,000);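 active = inhibition above the screen-wide average of all tested compounds plus 3 SD, cut at about 25% in these data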
PAFAH2 confirm = PAFAH2 (human) inhibition, confirmed. shares compounds with PAFAH2 inh. recombinant PAFAH2, FP-rhodamine activity probe, fluorescence polarization. inhibition, % at 3.39 µM. actives 65% (n = 2,300);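 active = mean inhibition over three repeats above a set limit taken from the earlier primary screen, cut at about 30% in these data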;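 also: inhibitor blocks binding of rhodamine activity probe so polarization falls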
Of the large screens only hits and unclear results are named; the others gave an inactive call (follow-up assays come after a bar, where shown).

CC(=O)N1C(C)(C)CC(=NOC(=O)c2ccccc2)CC1(C)C	PAFAH2 inh 67 | PAFAH2 confirm 57
S=C(NCC1CCCO1)NC12CC3CC(CC(C3)C1)C2 (stereo not drawn)	none
COc1ccc(C(=O)OCC(=O)Nc2cc(S(=O)(=O)N3CCOCC3)ccc2N2CCCC2)cc1	PAFAH2 inh 38.5 | PAFAH2 confirm 33.1
O=C(COC(=O)/C=C/c1ccc(Br)o1)NC1CCCCC1	PAFAH2 inh 76.8 | PAFAH2 confirm 72.7
O=C(O)C1CC(=O)N(CCc2ccc(F)cc2)C1 (stereo not drawn)	none
C/C(=N/NC(=O)c1ccoc1C)C12CC3CC(CC(C3)C1)C2	none
CCCn1cc(CN2CCC(Oc3ccc(C(=O)N4CCCC4)cc3)CC2)c(C)n1	none
O=C(COC(=O)c1ccccc1)Nc1cccc(S(=O)(=O)N2CCCCC2)c1	PAFAH2 inh 40 (no result: pPAFAH inh) | PAFAH2 confirm inactive
CC(Nc1cccc(C(=O)NC2CC2)c1)c1nnc(-c2ccccc2)o1 (stereo not drawn)	none
O=C1CC[C@@H](CN(Cc2ccccn2)Cc2nc(Cc3cccc(C(F)(F)F)c3)no2)N1	none
Cc1ccc(S(=O)(=O)N2CCOCC2)cc1NC(=O)COC(=O)c1ccc(Cl)nc1	none
O=C(NCc1ccccc1Cl)c1ccccc1CCc1ccccc1	none
CC(C)(C)SCCNS(=O)(=O)c1ccccc1	none
NC(=O)c1ccc(NC(=O)COC(=O)CCCN2C(=O)c3cccc4cccc(c34)C2=O)cc1	none
CCCCn1c(N)c(N(CC(C)C)C(=O)c2cccc(S(=O)(=O)N(CC)c3ccccc3)c2)c(=O)[nH]c1=O	none (no result: pPAFAH inh)
CCOC(=O)c1oc2cc(O)ccc2c(=O)c1-c1ccccc1OC	none
O=C(N/N=C1/C(=O)c2cccc3cccc1c23)c1ccc(Cl)cc1	PAFAH2 inh 56 | PAFAH2 confirm 35
O=C(COC(=O)/C=C/c1ccccc1)NCc1ccccc1Cl	PAFAH2 inh 70.6 | PAFAH2 confirm 69.8
O=C(Nc1ccccc1N1CCN(C(=O)c2ccccc2)CC1)c1ccc(Br)o1	none
O=C(CNC(=O)C1CC(=O)N(c2cccc3ccccc23)C1)Nc1ccccc1Br (stereo not drawn)	none
CCCCNC(=O)COC(=O)c1ccc(NC(C)=O)cc1	PAFAH2 inh 69.8 | PAFAH2 confirm 53.8
CCCNC(=S)NC1CC2CCCC(C1)N2Cc1ccc(F)cc1 (stereo not drawn)	none
CCS(=O)c1ccccc1C(=O)OCC(=O)Nc1cccc(S(=O)(=O)N2CCCCC2)c1 (stereo not drawn)	PAFAH2 inh 59 | PAFAH2 confirm 53
CNc1c(NS(=O)(=O)c2ccc3c(c2)CCCC3)c(=O)oc2ccccc12	none
C/C(=N\NC(=S)NCC(C)(C)C)c1cc(F)cc(F)c1O	PAFAH2 inh 33 | PAFAH2 confirm inactive
COc1ccccc1-n1nnnc1SCC(=O)N1CCCC1=O	PAFAH2 inh 51 | PAFAH2 confirm 42
Cc1cc(C)cc(N(C(=O)c2csnn2)C(C(=O)NC2CCCCC2)c2ccccn2)c1 (stereo not drawn)	none
COc1ccc(C(=O)OC(C)C(=O)NC(C)CCc2ccccc2)c(OC)c1 (stereo not drawn)	none
CC(=O)c1cccc(S(=O)(=O)N2CCC(C(=O)Nc3cccc(C(=O)NC4CC4)c3)CC2)c1	none
O=C(COC(=O)CCc1c[nH]c(=O)[nH]1)Nc1cccc(Cl)c1	PAFAH2 inh 35.5 | PAFAH2 confirm inactive
CC(C)CC(NC(=O)C1CCC(=O)N1C(=O)OCc1ccccc1)C(=O)NC(Cc1ccccc1)C(N)=O (stereo not drawn)	PAFAH2 inh 52.2 | PAFAH2 confirm 47.7
CNS(=O)(=O)c1cccc(C(=O)OCC(=O)Nc2cc(F)ccc2F)c1	PAFAH2 inh 45.0 | PAFAH2 confirm 31.8
Cc1ccc(NC(=O)Cn2nnc(C(=O)NCCc3ccccc3)c2N)c(C)c1	none
C#CCOCCOCCOCCNc1nc(N2CCN(C(=O)[C@H](CCCN=C(N)N)n3cc(C(N)[C@@H](C)CC)nn3)CC2)nc(N2CCN(C(=O)[C@H](CCC(=O)O)n3cc([C@@H](N)CO)nn3)CC2)n1 (stereo partly drawn)	none
CC(NC(=O)COC(=O)/C=C/c1ccco1)c1ccccc1 (stereo not drawn)	PAFAH2 inh 49.2 | PAFAH2 confirm 37.6
CCOC(=O)C1C(=O)N(C(=O)c2ccc(OC)cc2)CC1c1ccccc1 (stereo not drawn)	PAFAH2 inh 95 | PAFAH2 confirm 75
Cc1ccc(OCc2cc(C(=O)N3CCCCCCC3)no2)cc1C	none
Cc1[nH]n(C(N)=S)c(=O)c1N=Nc1ccc([N+](=O)[O-])cc1Cl	none (no result: pPAFAH inh)
Cc1ccc(S(=O)(=O)N2CCOCC2)cc1NC(=O)COC(=O)c1ccc(Br)cc1	PAFAH2 inh 41.7 | PAFAH2 confirm 30.6
CC1Cc2ccccc2N1C(=O)COC(=O)/C=C/c1cccc(F)c1 (stereo not drawn)	none
CSc1ccccc1NC(=O)COC(=O)/C=C/c1ccco1	PAFAH2 inh 62.5 | PAFAH2 confirm 43.5
CCS(=O)c1ccccc1C(=O)OCC(=O)Nc1ccc2ccccc2c1 (stereo not drawn)	PAFAH2 inh 70 | PAFAH2 confirm 67
CCc1cc2cccc(C)c2nc1SCC(=O)NC1CCCC1	none
CSc1nc(NCCN(C)C)c2sc3nc(-c4ccco4)c4c(c3c2n1)CCC4	none (no result: pPAFAH inh)
Cn1c(=O)c2nc(Cl)c(-c3ccccc3)nc2n(C)c1=O	PAFAH2 inh 33 | PAFAH2 confirm 38
COc1ccc(NC2CC(=O)N(c3ccccc3)C2=O)cc1 (stereo not drawn)	PAFAH2 inh 41.5 | PAFAH2 confirm inactive
CCC(C)C(NC(=O)C1CCC(=O)N1C(=O)OCc1ccccc1)C(=O)NC(Cc1ccccc1)C(N)=O (stereo not drawn)	PAFAH2 inh 77.7 | PAFAH2 confirm 64.3
COCCNC(=S)NCCc1ccc(Cl)cc1Cl	none
CCCc1c(OCCCOc2ccc(OCC(=O)O)cc2)ccc(C(C)=O)c1O	none
Cc1ccc(C)c(S(=O)(=O)N2CCN(C(=O)CCCc3c[nH]c4ccccc34)CC2)c1	none
O=C(COC(=O)c1ccc(F)cc1)NCC1CCCCC1	PAFAH2 inh 77 | PAFAH2 confirm 60
Cc1ccc(C(=O)/C=C/N(C)C)o1	none
Cc1ccc(S(=O)(=O)N2CCOCC2)cc1C(=O)N1CCN(c2ncccn2)CC1	none (no result: pPAFAH inh)
O=C(NNC1=NCCC1)C1CC1	none
Cc1ccccc1C(=O)O/N=C1\CCS(=O)(=O)c2sccc21	PAFAH2 inh 68.3 | PAFAH2 confirm 68.2
Cc1ccc(NS(=O)(=O)c2cc(C(=O)O)ccc2Cl)c(C)c1	PAFAH2 inh 54.0 | PAFAH2 confirm inactive
O=C(COC(=O)/C=C/c1ccco1)NCc1ccc(Cl)cc1Cl	PAFAH2 inh 77.1 | PAFAH2 confirm 63.1
COC(=O)c1sccc1-c1ccc(/C=N/OC(=O)c2cccs2)o1	PAFAH2 inh 50 | PAFAH2 confirm inactive
c1ccc(-c2ccc(-n3ccnc3)cc2)cc1	none
